The full ranking holds about 140,000 sequences; the median of “enrichment ratio after two sorts for PhoP signalling” is about 0, and the highest 2% start at about 11. The entries come from a sample that favours the highest values as a whole. Where only a bound is given, the exact number is not on record here.

The chains are these.
B1: PhoQ; a variant is named by its letters at X, in order, P23837 (parent)
chain: MKKLLRLFFPLSLRVRFLLATAAVVLVLSLAYGMVALIGYSVSFDKTTFRLLRGESNLFYTLAKWENNKLHVELPENIDKQSPTMTLIYDENGQLLWAQRDVPWLMKMIQPDWLKSNGFHEIEADVNDTSLLLSGDHSIQQQLQEVREDDDDAEMTHSVAVNVYPATSRMPKLTIVVVDTIPVELKSSYMVWSWFIYVLSANLLLVIPLLWVAAWWSLRPIEALAKEVRELEEHNRELLNPATTRELTSLVRNLNRLLKSERERYDKYRTTLTDLTHSLKTPLXXLQXXLRSLRSEKMSVSDAEPVMLEQISRISQQIGYYLHRASMRGGTLLSRELHPVAPLLDNLTSALNKVYQRKGVNISLDISPEISFVGEQNDFVEVMGNVLDNACKYCLEFVEISARQTDEHLYIVVEDDGPGIPLSKREVIFDRGQRVDTLRPGQGVGLAVAREITEQYEGKIVAGESMLGGARMEVIFGRQHSAPKDE

In this assay the parent is B1. As to the kind of experiment: enrichment ratio after two sorts for PhoP signalling (ratio (wild type AVST 3.29)); higher = more functional. The following applies: with PhoP (E. coli).
Regarding YSLM, the enrichment ratio was found to be 9.22. As for KKFE, the enrichment ratio is not above 0.25.

As for ELTM, the enrichment ratio is not above 0.25.

With TLNS, the enrichment ratio turned out to be 6.81. As for EHKW, the enrichment ratio was not above 0.25.

In the case of HFHT, the enrichment ratio is not above 0.25. In the case of QNLL, the enrichment ratio is not above 0.25. As for NWYY, the enrichment ratio is not above 0.25.

As to IMGQ, the enrichment ratio is not above 0.25. On to PTPW, for which the enrichment ratio was not above 0.25. TWNY: the enrichment ratio was not above 0.25. Turning to KCHM, the enrichment ratio was not above 0.25. With MCHM, the enrichment ratio is 16.7. On to MDHM, for which the enrichment ratio was not above 0.25. The value for YPGL was not above 0.25. Consider SGMD, for which the enrichment ratio was not above 0.25.

For the variant SGMW, the enrichment ratio was not above 0.25. Regarding SGHF, the enrichment ratio was not above 0.25. In the case of SGGF, the enrichment ratio turned out to be 1.06. Consider SGWN, for which the enrichment ratio is not above 0.25. As for SGCV, the enrichment ratio came out at 15.2. SGMN: the enrichment ratio turned out to be 30.2.

For SGNL, the enrichment ratio turned out to be 0.304. As for SGMV, the figure is 14.3; as for SGMF, 13.3. The value for SGWV was not above 0.25; that for SGCI was 10.3; that for IRYD was not above 0.25. For ARIW, the enrichment ratio was not above 0.25. QYQP: the enrichment ratio was not above 0.25. Regarding YDYL, the enrichment ratio was not above 0.25. Turning to LNRM, the enrichment ratio is not above 0.25. As to SGMS, the enrichment ratio was found to be 6.87.

For SGMI, the enrichment ratio came to 25. For the variant SGMG, the enrichment ratio turned out to be 0.699. As for EIPP, the enrichment ratio was not above 0.25. SECC: the enrichment ratio was 38. The value for FSCC was 1.27. IPCC: the enrichment ratio was not above 0.25. For FECC, the enrichment ratio turned out to be 22.6. For SLCC, the enrichment ratio came out at 8.22.

On to TECC, for which the enrichment ratio turned out to be 30. As for HECC, the enrichment ratio was 7.31. As for EECC, the figure is not above 0.25; as for IECC, 11.9. For SPCC, the enrichment ratio was not above 0.25.

As for FCCC, the enrichment ratio was not above 0.25.

For the variant HPCC, the enrichment ratio was not above 0.25. As for KYGK, the figure is not above 0.25. RDWY: the enrichment ratio is not above 0.25. Take FLEP: the enrichment ratio was not above 0.25.

Turning to HSIW, the enrichment ratio was not above 0.25. In the case of MECC, the enrichment ratio came to 14.4. For QECC, the enrichment ratio is not above 0.25. NECC: the enrichment ratio is not above 0.25. APCG: the enrichment ratio is not above 0.25. Take HWFW: the enrichment ratio was not above 0.25. Take QDYL: the enrichment ratio is not above 0.25.

For VYQC, the enrichment ratio was not above 0.25.

Take NQQC: the enrichment ratio was not above 0.25. With KAQC, the enrichment ratio is not above 0.25. The value for VLQC was not above 0.25. In the case of SHQC, the enrichment ratio is not above 0.25. In the case of NSQC, the enrichment ratio was not above 0.25. For the variant NHQC, the enrichment ratio is not above 0.25. As for VVQC, the enrichment ratio stood at 12.7. Take THQC: the enrichment ratio came to 13.1.

With TKQC, the enrichment ratio is 12.8. Regarding KSQC, the enrichment ratio is not above 0.25. Regarding TSQC, the enrichment ratio came to 14.5.

As for FREL, the enrichment ratio is not above 0.25.

As for PHMW, the enrichment ratio is not above 0.25. Regarding YKAD, the enrichment ratio was not above 0.25.

Take LFMF: the enrichment ratio is not above 0.25. In the case of WKII, the enrichment ratio is not above 0.25.

On to WHFY, for which the enrichment ratio is not above 0.25.

As for WCRI, the enrichment ratio was not above 0.25. For the variant QMHF, the enrichment ratio was 13.5.

For the variant QEGE, the enrichment ratio was not above 0.25.

In the case of QMNG, the enrichment ratio came to 38.7. As for QMDH, the enrichment ratio amounted to 15. As to QMHI, the enrichment ratio was not above 0.25. On to QRNG, for which the enrichment ratio is not above 0.25.

For QMDS, the enrichment ratio was not above 0.25. With QMTH, the enrichment ratio is not above 0.25. For QMGE, the enrichment ratio was 96.1. As to QMMI, the enrichment ratio was not above 0.25. With QMGF, the enrichment ratio was determined as 6.84. As to QMWW, the enrichment ratio is not above 0.25.
